Only a selection was taken, and hits are over-represented in it overall.
Tgondii IFNg – T. gondii growth inhibition with IFN-gamma, primary screen, cell-based; activity change, negative = inhibition, % (concentration not given with the values); actives 3.8% (n = 69,000); AID 1259416, 2018; Toxoplasma gondii growth in IFN-gamma-treated host cells; stronger effect = lower value; in the data active = activity change below about -70%, passing the limit was not always enough;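 note: host cells are HeLa cells infected with Toxoplasma gondii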
Active calls of the source: *; i = inactive; ! = a repeat was not active.

SMILES	Tgondii IFNg
Cc1cc(C)cc(NC(=O)C(=O)NCCc2csc(-c3cccc(F)c3)n2)c1	-92*
O=C(Nc1cnn(-c2ncc(N3CCSCC3)cn2)c1)NC1CCCCC1	0
COCCC(=O)N1CCc2nc(N3CCOCC3)nc(NC(C)C)c2C1	31
Cc1oc(-c2ccc(C(=O)NCC3CCCO3)cc2)nc1CN1CCN(c2ccccc2)CC1 (stereo unspecified)	95
CO[C@H]1CN(C)C(=O)c2cc(NC(=O)c3cccc(F)c3)ccc2OC[C@@H](C)N(C)C[C@H]1C	8
COc1ccc(C2c3c(n[nH]c3C)CC(C)(O)C2C(C)=O)cc1OC (stereo unspecified)	-11
CC1=C(C(=O)NCCCN2CCC(N3CCCCC3)CC2)C2(CCCCC2)OC1=O	18
CC1COC2(CCN(c3ccc(C#N)cc3)CC2)C1 (stereo unspecified)	-90*
Cc1oc(-c2ccc(OC(C)C)cc2)nc1Cn1c(=O)c2cccnc2n(-c2ccccc2)c1=O	34
COc1ccc(S(=O)(=O)Nc2nnc(CC(C)C)s2)cc1	7
CCCNC(=O)N(C)C[C@@H]1Oc2cc(C#C[C@@H](C)O)ccc2S(=O)(=O)N([C@H](C)CO)C[C@H]1C	-38
CN1Cc2c(CN3CCCC3=O)nn(C)c2C1	23
CCc1cnc(C)nc1N1Cc2cnc(-c3ccccc3)nc2C1	-54
c1ccn2c(C3CCCN(Cc4cc5n(n4)CCNC5)C3)nnc2c1 (stereo unspecified)	-7
CCS(=O)(=O)N1CCCCN2[C@@H](CO)[C@@H](c3ccc(-c4ccc(C(=O)N(C)C)cc4)cc3)[C@@H]2C1	27
O=C(c1cc(Cl)ccc1Cl)N1CCN(S(=O)(=O)c2cc3c4c(c2)CCN4C(=O)CC3)CC1	10
O=C1NC(c2ccc(Cl)cc2)Nc2c1sc(=S)n2-c1ccccc1 (stereo unspecified)	-14
O=C(NCc1cccc(F)c1)c1cc2c(s1)CCN2C(=O)c1ccccc1	-82*
CCOC(=O)c1ccc(Nc2nnc(-n3nc(C)cc3C)c3ccccc23)cc1	-85*
CN1CCN(C2=Nc3cc(Cl)ccc3Nc3ccccc32)CC1	-95*!
CCN1CCC2(CN(C(=O)N(C)C)CC23CCN(CC2CC2)CC3)C1=O (stereo unspecified)	-37
Cc1noc(CN(C)Cc2cc3cc4c(cc3[nH]c2=O)CCC4)n1	-5
C=CCN(CC#Cc1ccccc1)C(=O)c1ccc(C2CCCN2)s1 (stereo unspecified)	-2
c1ccc(-c2cc(CN3CCCC3c3nc4ccccc4s3)on2)nc1 (stereo unspecified)	-12
COc1cccc(Nc2nc(-c3ccncc3)nc3c2CN(C(=O)OC(C)(C)C)CC3)c1	-75*
SMILES	Tgondii IFNg
C[C@H](CO)N1C[C@H](C)[C@H](CN(C)C(=O)Cc2cccnc2)Oc2cc(C#Cc3ccccc3F)ccc2S1(=O)=O	-89*
C[C@H]1CN([C@@H](C)CO)C(=O)c2cc(NC(=O)C3CCCCC3)ccc2O[C@H]1CN(C)C(=O)Nc1ccc(C(F)(F)F)cc1	-15
Cc1cccc(C(=O)N2CCc3c([nH]c4ccccc34)C2c2cccc(C)c2)c1 (stereo unspecified)	i
O=C(Nc1cccc(Cl)c1)N[C@H]1CC[C@H](CCn2cc(Cc3ccccc3)nn2)O[C@H]1CO	-40
Cc1cccc(NC(=O)CN2C(=O)CCc3cc(S(=O)(=O)N4CCCCC4)ccc32)c1	1
Cc1occc1C(=O)N1CCOCC2(CCN(c3ncccn3)C2)C1 (stereo unspecified)	-3
CC(C)C(C)NC(=O)c1ncn2c1CN(CC1CC1)S(=O)(=O)c1ccccc1-2 (stereo unspecified)	-13
Cc1cccc(-c2nnc(-c3nc(Nc4ccc(C)c(F)c4)c4ccccc4n3)o2)c1	52
C[C@H](CO)N1C[C@H](C)[C@H](CN(C)CC2CCCCC2)OCc2cnnn2CCCC1=O	181
CO[C@H]1CC(O[C@@H]2/C(C)=C/C[C@@H]3C[C@@H](C[C@]4(C=C[C@H](C)[C@@H](C5CCCCC5)O4)O3)OC(=O)[C@@H]3C=C(C)[C@@H](O)[C@H]4OC/C(=C\C=C\[C@@H]2C)[C@]43O)O[C@@H](C)C1O[C@H]1C[C@H](OC)[C@@H](O)[C@H](C)O1 (stereo partly specified)	-73*
O=C(Oc1cccccc1=O)c1ccccc1	0
C[C@@H]1CN(Cc2ccc(F)cc2)[C@@H](C)CN1C(=O)c1cc2c(C(=O)C(=O)N(C)C)cn(C)c2cc1Cl	-43
Cc1noc(C)c1CN1CC2(CCN(C(=O)N(C)C)C2)CC1=O (stereo unspecified)	29
Cc1cccc(-c2cn(Cc3ccccc3C(F)(F)F)nn2)n1	-2
COc1ccc(-c2nc(C)c(CCNS(=O)(=O)c3ccc(C)c(C)c3)s2)cc1OC	282
FC(F)(F)c1cccc(CCC2CCCN(Cc3ccncc3)C2)c1 (stereo unspecified)	-45
COc1ccc(NC(=O)c2ccc3nc(-c4ccoc4)c(-c4ccoc4)nc3c2)cc1OC	57
Cc1nc(-c2ccc(F)cc2)sc1CCNC(=O)c1c(F)cccc1Cl	-5
O=C(Nc1ccccc1)c1cc([N+](=O)[O-])ccc1Cl	14
Cn1cc(CN2CCc3ncnc(-c4ccc(F)cc4)c3CC2)cn1	-19
C[C@@H]1CCCCO[C@H](CN(C)C(=O)C2CCCCC2)[C@H](C)CN([C@H](C)CO)C(=O)c2cc(NS(=O)(=O)c3ccccc3)ccc2O1	-145*
C=C(C)[C@@H]1CC[C@]2(CO)CC[C@]3(C)[C@H](CC[C@@H]4[C@@]5(C)CC[C@H](O)C(C)(C)[C@@H]5CC[C@]43C)[C@@H]12	3
CCN(CC)C(=O)c1sc(NC(=O)c2c(OC)cccc2OC)c(C#N)c1C	-83*
COc1cccc(NC(=O)Nc2ccc3c(c2)C(=O)N(C)C[C@H](OC)[C@@H](C)CN(CC2CC2)[C@H](C)CO3)c1	38
COc1cccc(C2Nc3ccccc3C(=O)N2NS(=O)(=O)c2ccc(C)cc2)c1O (stereo unspecified)	41
SMILES	Tgondii IFNg
Cc1ccc(CNCCCN2CCOCC2)o1	39
O=C(Nc1ccnn1Cc1ccc2c(c1)OCO2)c1cc2c([nH]c1=O)CCC2	169
COc1cccc(-c2nc3c(s2)CN(C(=O)Nc2ccc(Br)cc2)CC3)c1	-36
O=C(Nc1ccccc1Cl)c1c(O)c2cccnc2n(-c2ccc(F)cc2)c1=O	147
COC(=O)Nc1ccc(S(=O)(=O)C(F)(F)F)cc1	18
Cc1cccc(-c2cc3nc4c(c(=O)n3[nH]2)CCC4)c1	-100*
CCOc1ccccc1OCCN[C@H](C)Cc1ccc(OC)c(S(N)(=O)=O)c1	16
CS(=O)(=O)N1[C@@H]2Cn3c(cccc3=O)[C@H]1[C@@H](C(=O)NCc1ccc(F)cc1)[C@@H]2CO	-1
Cc1ccc(C(=O)NCCc2sc(-c3ccc(F)cc3)nc2C)cc1	-58
Cn1cc(CC(=O)NCc2cnn3ccccc23)c2ccccc21	42
COc1ccnc(N2CCC(CO)(Cc3cccc(F)c3)CC2)n1	-3
CN1CCC(CN2CCN(CCC(=O)Nc3cccnc3)CC2)CC1	-19
CCn1c(=O)/c(=C2/Sc3ccc(OC)cc3N2C)s/c1=C1/C(=O)N(C)C(=S)N1C	-78*
CCCCCS(=O)(=O)CCCCCCCCCCn1c(-c2ccc(O)cc2)c(C)c2cc(O)ccc21	-79*
O=C(Cn1c(=O)cc(C(=O)N2CCc3ccccc3C2)c2ccccc21)Nc1ccc2c(c1)OCO2	-6
O=C(NCCS(=O)(=O)N1CCCC1)c1cc(-c2ccc(F)cc2)no1	2
CCOc1ccc(C2c3[nH]c4ccccc4c3CCN2C(=O)c2ccncc2)cc1 (stereo unspecified)	-4
c1ccc(-c2nc(SCc3nnnn3-c3ccccc3)c3ccccc3n2)cc1	-11
Cc1nn(C(C)C)c(C)c1-c1c(-c2ccccc2)ncn1Cc1cccnc1	12
